TDP1 cell CPT: DT40-hTDP1 cell growth loss with CPT. AID 686979. Potency, µM (doses to about 46.2 µM), without a hit: top-dose activity change, negative = growth inhibition, usual class: inhibitors. 12% of 420,000 active. chicken DT40 Tdp1-/-;hTDP1 cells + 20 nM CPT, ATP luminescence, 48 h; also: potency is read from the fitted curve at half-maximal effect; nearly all actives have a fitted effect of over 55% in size
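Cell growth measured by CellTiter-Glo luminescence after a minimum 48 h, 37 C compound exposure with 20 nM CPT in Tdp1-knockout DT40 cells stably expressing hTDP1, seeded 400/well; qHTS titration format.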
DT40 TDP1 no CPT: qHTS for Inhibitors of human tyrosyl-DNA phosphodiesterase 1 (TDP1): qHTS in cells in absence of CPT. AID 686978, 2013. DT40 Tdp1-/- hTDP1 cells, no CPT, ATP luminescence, 48 h. Potency, µM (doses to about 46.2 µM), inactives show at the top dose activity change, negative = growth inhibition, usual class: inhibitors. 15% of 420,000 active; also: potency is read from the fitted curve at half-maximal effect; nearly all actives have a fitted effect of over 55% in size
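Seeded 400 DT40-hTDP1 cells/well (vehicle DMSO, no 20 nM CPT); pinned compounds; ≥48 hr at 37 °C; CellTiter-Glo luminescence as viability measure.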
12-LOX inh: blocks human arachidonate 12S-lipoxygenase. purified 12hLO, xylenol orange hydroperoxide absorbance. Potency, µM (series often up to 108 µM), inactives show at the top dose activity change, negative = inhibition, hits mostly inhibitors. 1.1% of 580,000 active. AID 1671190; also: potency is read from the fitted curve at half-maximal effect
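Hydroperoxide product was detected by ferrous iron/xylenol orange as the 573 to 405 nm absorbance ratio. Arachidonic acid at 40 uM (final) was turned over for 30 min at room temperature by 150 nM human 12hLO, pH 7.0 Hepes buffer, after 15 min compound preincubation.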
IL1B secr inh: inflammasome signaling inhibition, IL-1 beta readout | THP-1 LPS/ATP IL-1B secretion, AlphaLISA, 16 h; active compounds read low | activity change, % at 57.5 µM | 4.7% of 360,000 active | AID 743279; in the data active = activity change below about -50%; inconclusive = mostly about -30% to -49%
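Secreted IL-1B measured by AlphaLISA bead assay after 16 h compound exposure of THP-1 cells; compounds (final up to 57.5 uM) added 1 h before LPS (250 ng/mL) and ATP (1.25 mM) stimulation; lower signal means less secretion.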
HT1080 IDH1KD tx: kills HT-1080 cells with IDH1 knockdown | HT-1080 IDH1 knockdown viability, ATP luminescence, 48 h | Potency, µM (series often up to 46.1 µM), without a hit: top-dose activity, negative = toxicity, hits mostly cytotoxic | 2% of 360,000 active;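 also: potency is read from the fitted curve at half-maximal effect; 0% = DMSO wells and -100% = cell-free medium wells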
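CellTiter-Glo luminescence after 48 h compound exposure at 37 degrees C of IDH1-knockdown HT-1080 cells in 5% FBS RPMI. %Activity scaled between DMSO wells and cell-free media wells, with curves fitted and assigned curve classes.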
HT1080-NT tox: kills 2HG-producing HT-1080-NT fibrosarcoma cells; 1.6% of 360,000 active; HT-1080-NT fibrosarcoma viability, CellTiter-Glo ATP luminescence, 48 h; Potency, µM (top dose mostly 46.1 µM), for the others: at the highest dose activity, negative = less viability, usual class: cytotoxic;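 also: NT is the 2HG producing partner of a matched IDH1 knockdown line; potency is read from the fitted curve at half-maximal effect; 0% = DMSO-treated cells and -100% = media-only wells without cells; nearly all actives have a fitted effect of over 55% in size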
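Toxicity toward the 2HG-producing NT line was scored as %Activity, normalised to DMSO and no-cell wells, from CellTiter-Glo luminescence after 48 hours' treatment.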
Starred values were filed as active, the others as inactive; ? = inconclusive; . = no result shown; [ ] = dose if it differs, or a comment. Shown is part of a subset that was picked to be rich in hits. Unless noted, calls follow the shape of the dose curve; as a rule, active = well fitted curve in the direction sought with a large enough effect; inconclusive = small, poorly fitted or top-dose-only effect, or another doubt; inactive = no such curve, though single readings can be large; an effect the other way counts as inactive or inconclusive. Unless noted, % is scaled to controls: 0 for no effect and ±100 for the full control effect.

SMILES	TDP1 cell CPT	DT40 TDP1 no CPT	12-LOX inh	IL1B secr inh	HT1080 IDH1KD tx	HT1080-NT tox
COCCCNCCCCOc1ccc(Br)cc1C	?	23µM*	?	-56*	?	?
CCOC(=O)C1CCN(Cc2ccc(Cl)c(Cl)c2)CC1	-11%	-1%	?	3	-6%	-2%
CCOc1ccc(/C=C2\SC(N3CCc4ccccc4C3)=NC2=O)cc1	29µM*	21µM*	-22%	-54*	-22%	?
Cc1oc(-c2ccccc2F)nc1CN1CCC(C(=O)NC2CCCCCCC2)CC1	?	23µM*	.	-16	10%	7%
O=C(/C=C/c1ccccc1)c1cccs1	6.7µM*	9.4µM*	.	.	.	.
COCC(=O)N(C)C1CCOc2ccccc21 (configuration not stated)	.	.	67%[176 µM]	.	.	.
O=C(NC1CC1)C1=C[C@H](c2ccc(Br)cc2)C[C@H](OCc2ccc(CO)cc2)O1	23µM*	15µM*	-9%	-26	-21%	-18%
COc1cccc(-c2csc(NC3OC(=O)c4c3ccc(OC)c4OC)n2)c1 (configuration not stated)	?	?	?	-93*	?	?
CCN1CCN(c2ccccc2NC(=O)c2ccc(-n3cccn3)cc2)CC1	?	-16%	?	?	-4%	-6%
C[C@H]1[C@@H]2[C@H]3OC(=O)[C@@H](C)[C@@H]3CC[C@@]2(C)CC[C@@H]1NS(C)(=O)=O	.	.	10%[176 µM]	.	.	.
CCNC(=O)[C@@H]1C[C@H](NC(=O)CO)CN1CC(=O)NCc1cccs1	.	.	62%	.	.	.
NC(c1csc(Nc2nncc3ccccc23)n1)c1ccccc1Cl (configuration not stated)	29µM*	15µM*	?	-22	-23%	?
CCOc1cc(/C=C/c2nc3ccccc3s2)ccc1OCC(=O)N1CCOCC1	-83%	21µM*	?	-21	-26%	-26%
COc1ccc(NC(=O)c2ccccc2N(Cc2ccccc2)S(C)(=O)=O)c(OC)c1	23µM*	?	16%	-10	-17%	4%
CC(=O)Oc1ccc(N(C(C)=O)S(=O)(=O)c2ccc(Cl)cc2)c2ccccc12	29µM*	?	-2%	57	?	?
Cc1cc(O)c(C(C)C)cc1N=Nc1ccccc1C(=O)O	-11%	?	17%	19	?	?
O=C(CN1CCOCC1)N/N=C/c1ccc(C(=O)O)cc1	-5%	19%	3%	-12	21%	17%
CCC(C)NC(=O)c1ccc2c(c1)N=C(C)c1cc(C)ccc1S2 (configuration not stated)	3.3µM*	5.2µM*	0%	.	.	.
Cc1ccc(-c2ccc3nnc(CNC(=O)c4cc(F)ccc4F)n3n2)cc1	.	.	4%	.	.	.
CCOC(=O)c1c(-c2ccccc2)nc2ccccn12	?	?	0%	-15	1%	-8%
Oc1cc(O)cc(C=Cc2ccc(O)c(O)c2)c1	.	.	3.1µM*	.	.	.
CC(=O)c1ccc(-c2ccc(C(=O)OC(C)C#N)o2)cc1 (configuration not stated)	.	.	-50%	.	.	.

Assay outcomes: PubChem, National Center for Advancing Translational Sciences (NCATS)
